Among the data in PubChem BioAssay AID689 (Sanford-Burnham Center for Chemical Genomics, 2007) are inhibition values, retold here.

Molecules are shown by their SMILES. The whole screen tested about 62,000 compounds, of which about 80 (0.1%) were called active. These entries were drawn from the full list. Results with a measured potency or affinity are listed apart. Unmarked numbers belong to inactive results. No rule for the calls is given here.

A word on the inhibition: it is the relative decrease from the control value, in per cent.

Chain of Ephrin type-A receptor 4 (Mus musculus) (Q03137 whole entry, looked up): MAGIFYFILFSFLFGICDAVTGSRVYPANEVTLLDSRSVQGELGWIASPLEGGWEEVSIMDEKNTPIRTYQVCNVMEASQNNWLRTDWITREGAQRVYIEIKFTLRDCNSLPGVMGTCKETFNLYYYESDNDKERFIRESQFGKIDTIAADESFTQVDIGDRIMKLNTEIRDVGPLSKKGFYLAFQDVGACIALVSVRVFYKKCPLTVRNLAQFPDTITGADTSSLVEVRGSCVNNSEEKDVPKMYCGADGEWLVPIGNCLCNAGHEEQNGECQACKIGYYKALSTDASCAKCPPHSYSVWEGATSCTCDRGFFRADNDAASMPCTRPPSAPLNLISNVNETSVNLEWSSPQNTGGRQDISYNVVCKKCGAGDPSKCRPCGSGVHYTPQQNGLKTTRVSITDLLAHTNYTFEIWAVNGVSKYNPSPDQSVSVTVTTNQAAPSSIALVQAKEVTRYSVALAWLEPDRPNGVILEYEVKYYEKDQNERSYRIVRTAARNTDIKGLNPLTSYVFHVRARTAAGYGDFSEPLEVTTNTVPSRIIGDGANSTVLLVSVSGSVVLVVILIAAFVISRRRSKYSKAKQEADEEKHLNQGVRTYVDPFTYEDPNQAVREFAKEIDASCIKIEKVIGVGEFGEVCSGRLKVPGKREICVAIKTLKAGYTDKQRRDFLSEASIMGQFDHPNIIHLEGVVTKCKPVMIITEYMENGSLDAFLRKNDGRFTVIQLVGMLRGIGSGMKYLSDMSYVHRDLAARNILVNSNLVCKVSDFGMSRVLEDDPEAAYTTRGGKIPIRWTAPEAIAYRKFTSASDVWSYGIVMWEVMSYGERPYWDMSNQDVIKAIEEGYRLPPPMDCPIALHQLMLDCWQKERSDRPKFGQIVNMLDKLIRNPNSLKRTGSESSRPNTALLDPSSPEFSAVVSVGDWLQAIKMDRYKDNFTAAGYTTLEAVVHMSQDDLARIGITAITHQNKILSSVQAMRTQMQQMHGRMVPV

The experiment has as its target Ephrin type-A receptor 4 (Mus musculus) (UniProt Q03137). As to the kind of experiment: EphA4 ligand-binding antagonists – biochemical, colorimetric, mouse EphA4, primary screen (AID 689). Conditions: EphA4-AP binding to KYL peptide, pNPP A405, at 10 µM, active compounds read high.
Consider `COc1cc2[nH]c3c(N4CCC(C(N)=O)CC4)ncnc3c2cc1OC`, for which the inhibition was -14.4%.
`CSc1nc(N(C)CCO)c2sc3nc(-c4ccco4)c4c(c3c2n1)CCC4`: the inhibition was 46.9%.
Turning to `CSc1nc(NCc2ccco2)c2sc3nc(C(C)C)c4c(c3c2n1)CC(C)(C)OC4`, the inhibition was -8.5%.
Consider `CCSc1ncnc2c1sc1nc(-c3ccco3)c3c(c12)CC(C)(C)OC3`, for which the inhibition is -1.2%.
Turning to `CSc1nc(N2CCN(CCO)CC2)c2sc3nc(-c4ccco4)c4c(c3c2n1)CCC4`, the inhibition is -2.2%.
As for `COC(=O)c1c(C)oc2ccc(OCc3ccccc3Br)cc12`, the inhibition is -1.2% [this sample at 5 µg/mL].
For `CC1CCN(c2cc(N3CCOCC3)c([N+](=O)[O-])cc2F)CC1`, the inhibition is 17.1%.
The result for `CCCCCn1c2nc3ccccc3nc2c2c(=O)n(CC(C)C)cnc21` reads -9.1%.
In the case of `Cn1nc(-c2ccccc2)c2nc3ccccc3nc21`, the inhibition is 45.4%.
The figure for `CCCn1cnc2c(c1=O)c1nc3ccccc3nc1n2CCc1ccccc1` is -9.5%; for `CCCCCn1c(N)c(C#N)c2nc3ccccc3nc21` it is 0.7%.
Consider `CCCCn1c2nc3ccccc3nc2c2c(=O)n(C(C)CC)cnc21` (configuration not stated), for which the inhibition was 0.6%.
As to `c1ccc(-c2nc(-n3nc4ccccc4n3)nc3ccccc23)cc1`, the inhibition is -3.4%.
The figure for `CCCn1nc(NS(=O)(=O)c2ccccc2)c2cc3ccccc3nc21` is -10.6%; for `CCCCn1c2nc3ccccc3nc2c2c(=O)n(CCC)cnc21` it is -2.2%.
The figure for `COc1cc(NC(=O)c2cnn3c2NC(c2ccc(Br)cc2)CC3C(F)(F)F)cc(OC)c1OC` (configuration not stated) is -4.6% [this sample at 5 µg/mL].
With `COc1ccc(-c2c(C(C)=O)c(C)nc3sc4c(c23)NC(c2ccccc2)NC4=O)cc1` (configuration not stated), the inhibition was -23.5%.
The result for `CC1(C)CC(=O)C2=C(C1)N(Cc1ccco1)C(=O)NC2(C(F)(F)F)C(F)(F)F` reads -8.1%; that for `Oc1ccc(N2CCN(c3ncnc4sc5c(c34)CCC5)CC2)cc1`, -17.1%.
In the case of `COc1ccccc1CNC(=O)c1oc2ccc(S(=O)(=O)N3CCCC3)cc2c1C`, the inhibition was 2.1%.
The result for `Cc1[nH]n(CCC#N)c(=O)c1CC(=O)N1CCN(c2ccccc2)CC1` reads -10.6%.
The result for `O=C(Nc1ccc2nn(-c3ccccc3)nc2c1)c1ccc(Cl)c([N+](=O)[O-])c1` reads -18.3% [this sample at 5 µg/mL]; that for `CCOC(=O)C(C)(C)C(=O)C(C)(C)C(O)c1ccccn1` (configuration not stated), -7.7%.
Regarding `CC(C)Cn1c(N)c(C(=O)CSc2nnnn2C)c(=O)n(C)c1=O`, the inhibition is -12%.
For `Cc1cc2ccccc2n1CCNC(=O)C1CCCC1`, the inhibition was 0.5%.
The result for `Cc1ccc(S(=O)(=O)NCCn2c(C)cc3ccccc32)cc1` reads 13.5%; that for `CCOc1ccc(NS(=O)(=O)c2ccc(OC)c(C)c2)cc1`, -20.6%.
On to `O=C(Nc1nc(-c2ccccc2)c(-c2ccccc2)s1)c1ccc(S(=O)(=O)N2CCCC2)cc1`, for which the inhibition was 8.7% [this sample at 5 µg/mL].
For `Cc1ocnc1C(=O)Nc1ccc(Cl)cc1`, the inhibition was -10.1%.
As to `CC(=O)C12c3ccccc3C(c3ccccc31)C1C(=O)NC(=O)C12` (configuration not stated), the inhibition is -14.2% [this sample at 5 µg/mL].
The figure for `CCOc1ccc(N(CC(=O)Nc2ccc(Br)cc2)S(=O)(=O)c2ccc(SC)cc2)cc1` is -3.8% [this sample at 5 µg/mL].
The figure for `Cc1cc(C)n2nc(SC3CCCCN(C(=O)c4ccc(F)cc4)C3=O)nc2n1` (configuration not stated) is -9.7%; for `c1ccc(-c2cn3nc4c(nc3n2)CCCC4)cc1` it is 5.2%.
With `Cc1nn2cc(-c3ccccc3)nc2s1`, the inhibition was -24.1%.
The result for `Cc1cc(=O)[nH]c(SCCOc2ccccc2C)n1` reads -0.8% [this sample at 5 µg/mL].
In the case of `CC1CC(C)CN(C(=O)CSc2nnc(-c3ccc(F)cc3)o2)C1` (configuration not stated), the inhibition was 8.1%.
`Cc1ccc(C(=O)N/C(=C\c2ccc([N+](=O)[O-])cc2)C(=O)NCCc2ccccc2)cc1`: the inhibition was 1.8%.
In the case of `Cc1ccc(NC(=O)/C(=C\c2ccc([N+](=O)[O-])cc2)NC(=O)c2ccccc2)cc1`, the inhibition is -12.9%.
Consider `COc1ccc(NC(=O)/C=C/c2ccccc2Cl)c([N+](=O)[O-])c1`, for which the inhibition is -10.9% [this sample at 5 µg/mL].
As for `CC1=N/C(=C\c2ccc([N+](=O)[O-])cc2)C(=O)N1c1ccc(Cl)cc1`, the inhibition is 22.2%.
On to `CC1=N/C(=C\c2ccc([N+](=O)[O-])cc2)C(=O)N1c1ccc(Br)c(C)c1`, for which the inhibition was 40.9%.
`O=C(COc1ccccc1)Nc1ccc(S(=O)(=O)N2CCOCC2)cc1`: the inhibition is 5.4%.
Regarding `C=C(C)Cn1c(COc2ccccc2)nnc1SCC(=O)O`, the inhibition was 1.1%.
For `O=C(/C(=C/c1ccccc1[N+](=O)[O-])c1nc2ccccc2[nH]1)c1ccccc1`, the inhibition is 9% [this sample at 5 µg/mL].
For the compound `CN1C(=O)C(=Cc2ccc(-c3ccc(Cl)c(C(=O)O)c3)o2)C(=O)N(C)C1=O`, the inhibition is 12.8% [this sample at 5 µg/mL].
Regarding `Cc1ccc(N2C(=O)/C(=C\c3ccc(-c4ccc(Cl)c(C(=O)O)c4)o3)C(=O)NC2=S)cc1`, the inhibition was -13.7% [this sample at 5 µg/mL].
Take `CCOC(=O)c1cc(-c2ccc(C=C3C(=O)N(C)C(=O)N(C)C3=O)o2)ccc1Cl`: the inhibition is 11% [this sample at 5 µg/mL].
The figure for `O=C1NC(=O)N(c2ccc(Cl)cc2)C(=O)/C1=C/c1ccc(-c2ccc(Cl)c(C(=O)O)c2)o1` is -6.4% [this sample at 5 µg/mL]; for `COc1ccc(/C=C/C(=O)Nc2cccc([N+](=O)[O-])c2)cc1Br` it is 1.9% [this sample at 5 µg/mL].
As to `COC(=O)c1cccc(NC(=O)COC(=O)CSc2nc(C)cc(C)n2)c1`, the inhibition was -9.9%.
The figure for `Cn1c(SCCOc2ccc(Cl)cc2)nnc1-c1ccncc1` is 13%.
Take `Cc1ccc(CNc2oc(C)nc2C#N)cc1`: the inhibition was -0.9%.
In the case of `O=C(NCCOc1ccccc1F)c1cccc2ccccc12`, the inhibition is -0.6% [this sample at 5 µg/mL].
With `COC(=O)c1ccc(Cn2cnc3c(cnn3-c3ccc(F)cc3)c2=O)o1`, the inhibition is 9.4%.
The figure for `Cc1ccc(OCc2nnc(SCC(=O)Nc3sc(C)c(C)c3C#N)n2C)cc1` is -5.2%; for `Cc1ccc(/C=C/C2=Cc3c(sc(NC(=O)CSc4n[nH]c(N)n4)c3C#N)C(C)(C)C2)o1` it is 44.8%.
`CCOc1ccc(NC(=O)CSc2nc(C)c3c(c2C#N)CCCC3)cc1`: the inhibition is -14.6%.
Regarding `Cc1sc(NC(=O)CSc2nnc(C)c(=O)[nH]2)c(C#N)c1C`, the inhibition was -25.1%.
The result for `COc1cc(C2N(c3ccc(Cl)c(Cl)c3)C(=O)C3CCCN32)cc(OC)c1OC` (configuration not stated) reads -1.5%; that for `O=C(NC1CCCCCCC1)C1CCCN(S(=O)(=O)c2cnc[nH]2)C1` (configuration not stated), -3.1%; that for `COc1ccc(C)cc1NC(=O)C1CC(=O)N(Cc2ccco2)C1` (configuration not stated), -16.4%.
Turning to `O=C1CCCC2=C1C(c1cccs1)Nc1ccc3ncccc3c12` (configuration not stated), the inhibition is -5.1%.
For `O=C1CCCC2=C1C(c1ccco1)Nc1ccc(C(=O)c3ccccc3)cc1N2` (configuration not stated), the inhibition is -4.7%.
Regarding `CC1(C)N=C(c2ccc(Cl)cc2Cl)C(=O)N1`, the inhibition was -8.8%.
`CCOc1ccccc1NC(=S)N1CCC(NC(=O)NC23CC4CC(CC(C4)C2)C3)CC1`: the inhibition was -4.6%.
Consider `O=C(c1ccc2c(c1)OCO2)N1CCC(CN2C(=O)c3cccc4cccc(c34)C2=O)CC1`, for which the inhibition is -13.5% [this sample at 5 µg/mL].
Take `Cc1ccc2nc(NC3=NCN(Cc4ccccc4)CN3)nc(C)c2c1`: the inhibition is 1.1%.
As to `O=C1/C(=C\c2ccc(-c3ccccc3Cl)o2)SC(=S)N1Cc1ccccc1`, the inhibition was 18.2% [this sample at 5 µg/mL].
With `CN1C(=O)/C(=C2\SC(=S)N(CC3CCCO3)C2=O)c2ccccc21` (configuration not stated), the inhibition was -3.2%.
Take `Cc1ccccc1OCC(=O)Nc1ccc2c(c1)Cc1ccccc1-2`: the inhibition was -9.2%.
Regarding `Cc1c(NC(=S)N/N=C/c2ccc(O)cc2)c(=O)n(-c2ccccc2)n1C`, the inhibition was -1.6%.
The result for `Cc1c(NC(=O)CC(=O)Nc2c(C)n(C)n(-c3ccccc3)c2=O)c(=O)n(-c2ccccc2)n1C` reads 0.3%; that for `COc1ccccc1-c1nnc2n1N=C(c1ccc(O)c(O)c1)CS2`, -9.2%; that for `COc1cc(/C=c2\sc3nc4ccccc4n3c2=O)ccc1OS(=O)(=O)c1ccccc1`, 10.7% [this sample at 5 µg/mL].
Regarding `COc1cc(/C=c2\sc3nc4ccccc4n3c2=O)ccc1OCCOc1ccccc1`, the inhibition is -2.3% [this sample at 5 µg/mL].
As for `COCCNC(=O)CN(C(=O)CCC(=O)Nc1nccs1)c1ccccc1OC`, the inhibition is -10.3%.
Consider `CN1/C(=C\C=Nc2ccccc2)C(C)(C)c2ccccc21`, for which the inhibition is 4%.
As to `CN1/C(=C\C=[N+](C)c2ccccc2)C(C)(C)c2ccccc21`, the inhibition was -36.4%.
As for `CCN1C(=O)/C(=C/C=C2/SCCN2C)SC1=S`, the inhibition is -7.6%.
The figure for `CCN1C(=O)/C(=C\c2cccc(C)c2)SC1=S` is -1.5% [this sample at 5 µg/mL]; for `COc1ccc(C(=O)NCCCn2ccnc2)cc1` it is 3%.
The figure for `O=C(Nc1ccccc1)N1CCC(C(=O)N2CCN(S(=O)(=O)c3cccc(F)c3)CC2)CC1` is -6.6%.
